Measured values published in article PMC4336329 (PLoS ONE, 2015).
Among all 310,000 compounds or so, about 14,000 (4.5%) showed an effect of 50% or more. The effect is printed as a negative number. Only a selection was taken, and strong results are over-represented in it overall.

Target: human ether-à-go-go-related gene (hERG) potassium channel (human, UniProt Q12809)
Assay: primary screen, population patch clamp on CHO cells stably expressing hERG; higher = less effect of the substance
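Further: peak tail current of the secondary pulse compared with the same well before compound.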

Sequence of human ether-à-go-go-related gene (hERG) potassium channel (Q12809 whole entry, looked up): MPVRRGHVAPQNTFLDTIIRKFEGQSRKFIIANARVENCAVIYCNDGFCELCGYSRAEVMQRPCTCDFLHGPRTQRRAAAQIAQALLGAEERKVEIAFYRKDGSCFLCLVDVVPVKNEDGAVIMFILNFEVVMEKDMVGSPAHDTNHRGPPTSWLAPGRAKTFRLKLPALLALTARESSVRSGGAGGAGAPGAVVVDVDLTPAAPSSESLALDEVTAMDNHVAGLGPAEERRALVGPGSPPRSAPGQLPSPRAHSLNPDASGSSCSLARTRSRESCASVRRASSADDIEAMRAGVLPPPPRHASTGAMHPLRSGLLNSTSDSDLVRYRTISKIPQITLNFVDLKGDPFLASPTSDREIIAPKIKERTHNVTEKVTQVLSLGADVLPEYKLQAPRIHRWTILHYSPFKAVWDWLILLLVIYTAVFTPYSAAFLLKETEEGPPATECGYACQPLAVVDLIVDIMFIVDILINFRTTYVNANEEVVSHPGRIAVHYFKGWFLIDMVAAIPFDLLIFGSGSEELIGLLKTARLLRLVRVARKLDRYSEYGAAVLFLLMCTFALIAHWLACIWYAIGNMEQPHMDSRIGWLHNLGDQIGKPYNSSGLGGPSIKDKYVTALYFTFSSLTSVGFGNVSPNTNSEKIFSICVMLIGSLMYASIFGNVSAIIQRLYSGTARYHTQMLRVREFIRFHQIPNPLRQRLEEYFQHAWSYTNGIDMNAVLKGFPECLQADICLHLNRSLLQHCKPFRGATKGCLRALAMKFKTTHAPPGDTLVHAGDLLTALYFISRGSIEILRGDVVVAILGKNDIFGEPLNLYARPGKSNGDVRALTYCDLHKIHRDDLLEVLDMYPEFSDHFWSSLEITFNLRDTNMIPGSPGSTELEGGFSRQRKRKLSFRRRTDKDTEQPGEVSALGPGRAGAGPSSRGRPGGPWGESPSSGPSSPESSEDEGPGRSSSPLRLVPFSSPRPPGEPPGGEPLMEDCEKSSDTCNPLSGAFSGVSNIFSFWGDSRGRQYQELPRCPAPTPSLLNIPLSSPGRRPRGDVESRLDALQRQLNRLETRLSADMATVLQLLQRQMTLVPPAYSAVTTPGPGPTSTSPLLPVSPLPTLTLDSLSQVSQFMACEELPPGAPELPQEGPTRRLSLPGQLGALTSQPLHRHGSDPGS

| SMILES | hERG current change (%, negative = inhibition) at 10uM |
| --- | --- |
| COc1ccc(CNc2nc3ccccc3n2C(C)C)cc1 | -18.7% |
| COc1cccc(NC(=O)CCCN2C(=O)C3CC=CCC3C2=O)c1 (centres unmarked) | -2.79% |
| Cc1cc(C)c(S(=O)(=O)N2CCN(c3ccc([N+](=O)[O-])c(-n4nc(C)cc4C)c3)CC2)c(C)c1 | -7.91% |
| CCCCn1c(Nc2ccccc2)nc2ccccc21 | 24.7% |
| Brc1ccc(CSc2nnc3ccccn23)cc1 | -18.7% |
| CCN(CC)c1ccc(NC(=O)c2ccc(=O)[nH]c2)cc1S(=O)(=O)Nc1ccc(OC)cc1 | -7.22% |
| O=C(COC(=O)CCS(=O)(=O)c1ccccc1)Nc1cc(S(=O)(=O)N2CCCCC2)ccc1Cl | -4.61% |
| Cc1ccc(S(=O)(=O)Cc2ccc(C(=O)N3CCN(c4ccc(F)cc4)CC3)o2)cc1 | -69.5% |
| CN1N=C(C(=O)N2CCc3c([nH]c4ccccc34)C2c2ccccc2Cl)CCC1=O (centres unmarked) | -36.9% |
| COc1ccc(CCC(=O)Nc2nc(C)c(C(=O)N(C)C)s2)cc1 | -2.23% |
| COc1ccc(S(=O)(=O)N2CCOC23CCN(S(=O)(=O)c2cc(C)ccc2OC)CC3)cc1 | 26.8% |
| CCCCCN1C=CC=C/C1=C\C=C(C#N)C#N | -70.9% |
| O=C(c1ccc(Cl)cc1)C1CCCN(Cc2ccc(Oc3ncccn3)cc2)C1 (centres unmarked) | -72.9% |
| Cc1ccc(C(CNC(=O)Nc2ccccc2)N2CCN(C)CC2)cc1 (centres unmarked) | -28.9% |
| CCCOc1ccc(C(C(=O)OCCN(CC)CC)c2ccccc2)cc1.O=C(O)C(=O)O (centres unmarked) | -43% |
| CCn1nc(C(=O)Nc2cccc(S(=O)(=O)N3CCCC3)c2)c2ccccc2c1=O | -22.3% |
| CC(=O)Nc1ccc(NC(=O)Cn2c(CC(=O)N3CCCC3)nc3ccccc32)cc1 | 9% |
| Cc1cccc(NC(=O)C2CCN(C(=O)NC3CCCCC3)CC2)c1 | 7.39% |
| COc1ccc(-n2c(-c3ccc(Br)cc3)c[n+]3c2SC(C)C3)cc1.[Br-] (centres unmarked) | -72.6% |
| COc1ccc(C(CNS(=O)(=O)c2ccc(F)cc2)N2CCN(C)CC2)cc1 (centres unmarked) | -32.5% |
| CCN(CC(=O)NCc1ccco1)S(=O)(=O)c1ccc(F)cc1 | 5.61% |
| CC(C)(C)OC(=O)N1CCN(c2ccc([N+](=O)[O-])cc2)CC1 | -73.3% |
| COc1ccc(-n2c(CN3CCN(C)CC3)nc3ccc([N+](=O)[O-])cc3c2=O)c(OC)c1 | -38.4% |

| SMILES | hERG current change (%, negative = inhibition) at 10uM |
| --- | --- |
| CN(C)CCCNC(=O)c1cc2c3ccccc3n(C)c2s1 | -40.1% |
| CCOCC(=O)Nc1nnc(SCCOC)s1 | -0.419% |
| Cc1cc(C)cc(NC(=O)COC(=O)CC2CCCC2)c1 | -0.633% |
| CC(C)c1ccc(NC(=O)CNC(=O)Cn2ccc3ccccc3c2=O)cc1 | 16.7% |
| COCc1ccc(C(=O)NC2CC(C)(C)Cc3c2cnn3-c2ccc(C)cc2)o1 (centres unmarked) | -39.3% |
| Cc1ccc(S(=O)(=O)CC(=O)N(CCCN(C)C)c2nc3ccc(C)cc3s2)cc1.Cl | -43.9% |
| Cc1cccc(N2CCN(C(=O)CCNS(=O)(=O)c3ccc4c(c3)CCC(=O)N4)CC2)c1C | -44.6% |
| Cc1ccc2nc(NCc3ccccc3)c(C=NCc3cccnc3)c(=O)n2c1 | 3.39% |
| CCCn1c(C2CC(=O)N(c3ccc(C)cc3)C2)nc2ccccc21 (centres unmarked) | -52.9% |
| CCN(CC)CCCN(C(=O)c1cccs1)c1nc(-c2ccc(OC)cc2)cs1 | -83.3% |
| CCCCSc1cc(C)nc(N)n1 | -1.73% |
| O=C(NCCCO)C(=O)Nc1cc2c3c(c1)CCN3C(=O)CC2 | 11.8% |
| Cc1nc(NCc2ccc3c(c2)OCO3)c2nnn(Cc3ccccc3)c2n1 | -13.9% |
| COc1cc2c(cc1OC)CN(CC(=O)Nc1ccc(C#N)cc1)CC2 | -63.1% |
| Cc1c(C(=O)N2CCOCC2)c(S(=O)(=O)N2CCN(c3ccc(Cl)cc3)CC2)c(C)n1C | -37.6% |
| CC(C)CCNC(=O)c1nn(Cc2ccccc2)c(=O)c2ccccc12 | 5.59% |
| C=CCn1c(NCc2ccc(OC)cc2)nc2ccccc21 | -17.2% |
| O=c1cc(N2CCN(Cc3ccccc3)CC2)c(-c2ccccc2)n[nH]1 | -1.87% |
| COc1ccc(S(=O)(=O)N2CCN(CC(=O)Nc3cccc(OC)c3)CC2)cc1 | -31.4% |
| O=C(CN1CCOCC1)Nc1ncc(Br)cc1Br | -20.3% |
| COc1ccc(C2=NS(=O)(=O)N(C)C(C(=O)Nc3ccc(OC)c(OC)c3)=C2)cc1 | -11.9% |
| CCOC(=O)C1=NN(c2ccccc2)C2=NC(C)=C(C(=O)OC)C(c3cccs3)N12 (centres unmarked) | -5.66% |
| O=C(COC(=O)CC1CCCC1)Nc1cccc(F)c1 | -1.79% |

| SMILES | hERG current change (%, negative = inhibition) at 10uM |
| --- | --- |
| COc1ccc(CCN2CCCC(CN(C)C(=O)c3ccoc3C)C2)cc1 (centres unmarked) | 13.4% |
| COc1ccccc1-c1coc2c(CN3CCCCC3C)c(O)ccc2c1=O (centres unmarked) | 6.44% |
| COc1ccc(-c2ccnc3nc(-n4cccc4)nn23)cc1 | -14.7% |
| CN1CCc2nc3ccc(Cl)cc3c(-c3ccccc3Cl)c2C1.Cl | -65.7% |
| COc1ccc(C)cc1S(=O)(=O)NCC(c1cccnc1)N1CCc2ccccc2C1 (centres unmarked) | -25.3% |
| Cc1ccc(Cl)cc1NC(=O)CCC(=O)NCc1ccco1 | 7.15% |
| CN(Cc1ccccc1F)c1nc(-c2cccnc2)nc2ccccc12 | 3.92% |
| COCCNC(=O)CSc1nc2nn(-c3ccccc3)c(=O)c-2c2n1CCCCC2 | 23.2% |
| COc1ccc(OCC(O)CN2CCC(CN3C(=O)c4cccc5cccc(c45)C3=O)CC2)cc1.Cl (centres unmarked) | -59.1% |
| CCCn1c(SCC(=O)Nc2ccccc2OC)nnc1-c1ccco1 | -68.5% |
| Cn1nc(C(C)(C)C)cc1NC(=O)Nc1ccc(F)cc1F | 5.93% |
| Cc1ccc(Sc2ncnc3onc(C)c23)cc1 | 4.79% |
| O=C(NC(Cc1c[nH]c2ccccc12)c1nnc2n1CCCCC2)c1ccccc1 (centres unmarked) | 18.7% |
| Cl.O=C(O)C1=CCCNC1 | -54.4% |
| CC1=NN(/C(=N\c2nnc(C)s2)Nc2ccccc2)[C@H](c2ccc(C)cc2)S1 | -13.5% |
| CCN(CC)CCN(Cc1cc2cc3c(cc2[nH]c1=O)OCCO3)C(=O)NC1CCCCC1 | -28.7% |
| Cc1cc(-c2ccc(N3CCOCC3)cc2)nc2ccccc12.Cl | 3.53% |
| Cc1ccccc1-c1nc(CN2CCC(C(=O)NCCN3CCOCC3)CC2)c(C)o1 | -11.4% |
| CCN1CCN(c2nc(Nc3ccc(C)c(C)c3)nc(N)c2[N+](=O)[O-])CC1 | -75% |
| CCN1C(=O)/C(=C/c2cccs2)N(C)C1=S | -7.99% |
| O=C(Nc1ccc(Oc2cccnc2)cc1)C1CCN(Cc2cc(Cl)ccc2O)CC1 | -45.9% |
| COc1ccc(C(=O)OCc2c(C)noc2C)cc1 | 12.9% |
| COc1ccc(S(=O)(=O)c2c(O)c3ccc(C(=O)Nc4ccccc4F)cc3[nH]c2=O)cc1 | -0.579% |

| SMILES | hERG current change (%, negative = inhibition) at 10uM |
| --- | --- |
| O=[N+]([O-])c1cc(S(=O)(=O)N2CCOCC2)ccc1OCc1cccc(Cl)c1 | 1.31% |
| CCOC(=O)c1c(NC(=S)Nc2ccccc2)sc2c1CCN(CC)C2 | -81.5% |
| CN(C)CCNc1oc(COc2ccc(Cl)cc2Cl)nc1C#N | 15.3% |
| CC(C)(C)n1nnnc1C(c1cccc(C#N)c1)N1CCN2CCCC2C1 (centres unmarked) | 4.48% |
| CC(C)N(C(=O)CN1CCC(c2nc3ccccc3[nH]2)CC1)C(C)C | -4.13% |
| CCC(C)NC(=O)CCn1ccc2cc(S(=O)(=O)N3CCCC3)ccc21 (centres unmarked) | 12.3% |
| CCn1nc(C)c(CNC(=O)CC2C(=O)NCCN2CC(C)(C)C)c1C (centres unmarked) | 9.14% |
| CN1CCN(C(=O)/C(=C\c2cccs2)NC(=O)c2ccccc2)CC1 | -75.3% |
| CCN(c1ccccc1)S(=O)(=O)c1cccc(C(=O)N(C)CCOc2ccccc2)c1 | -3.95% |
| Nc1nonc1OCCN1CCN(c2ccc([N+](=O)[O-])c3cccnc23)CC1 | -71.7% |
| COc1ccc(C2/C=C\CN(C(=O)Nc3ccc(C(F)(F)F)cc3)CC(=O)N2Cc2ccc(F)cc2)cc1 (centres unmarked) | 6.55% |
| CCN(CC)S(=O)(=O)c1ccc(NC(=O)c2cc(-c3ccccc3)nc3ccccc23)cc1 | 1.64% |
| O=C(c1cccc(C(F)(F)F)c1)C1CCCN(Cc2cccn2-c2ncccn2)C1 (centres unmarked) | -95.7% |
| N/C(Cc1ccccc1Sc1ccccc1)=N\O.O=C(O)/C=C\C(=O)O | -22.2% |
| O=C(OCC(=O)N1CCOCC1)c1cccc(S(=O)(=O)N2CCCc3ccccc32)c1 | -24.9% |
| CC(Oc1ccccc1)C(=O)N1CCC2(CC1)CC(=O)c1ccccc1O2 (centres unmarked) | -65.7% |
| COn1c(-c2ccc(Cl)cc2)nc2ccc(Cl)cc21 | -4.56% |
| CC12CCC(=O)N1C(C(=O)Nc1nc(-c3ccccc3Cl)cs1)CS2 (centres unmarked) | -6.16% |
| Cc1c(CN2CCCC(C(=O)Nc3cccc(-n4cccn4)c3)C2)cnn1C (centres unmarked) | 7.86% |
| COc1ccc(NC(=O)Cn2c(=O)oc3cc(S(=O)(=O)N4CCCC4)ccc32)cc1 | 5.26% |
